Reference: the supplement of paper PMC13380429
Counter-ions that a name gives are not always drawn. A number with no mark means an inactive call.

Tested on: Vero E6 infected with SARS-CoV-2
Assay: inhibition of SARS-CoV-2 cytopathic effect; higher = more antiviral protection, active = above 15
Conditions: 48 h

Row | SMILES | inhibition of SARS-CoV-2 cytopathic effect (1 nM) [%] | inhibition of SARS-CoV-2 cytopathic effect (8.33 nM) [%] | inhibition of SARS-CoV-2 cytopathic effect (100 nM) [%] | inhibition of SARS-CoV-2 cytopathic effect (833.33 nM) | inhibition of SARS-CoV-2 cytopathic effect (10000 nM)
1 | O=C(NCC(=O)N1CC[C@H](N[C@H]2CC[C@@](O)(c3ccc(-c4ncccn4)cn3)CC2)C1)c1cccc(C(F)(F)F)c1 | -4.52 | -2.69 | 1.06 | -0.75% | -0.61%
2 | C[S+](C)CC[C@H](N)C(=O)O [cabagin] | -1.01 | -0.84 | -0.11 | 0.92% | 0.96%
3 | N[C@@H](C[C@@H](F)C(=O)O)C(=O)O | 0.4 | 1.43 | 2.09 | -2.92% | -1.49%
4 | CN1CCc2cc3c(cc2[C@H]1[C@@H]1OC(=O)c2c1ccc1c2OCO1)OCO3 [bicuculline-(+)] | 0.45 | 1.6 | 0.39 | 0.32% | 0.5%
5 | CC1/C=C/C=C/C=C/C=C/C=C/C=C/C=C/C(OC2O[C@H](C)[C@@H](O)[C@H](N)[C@@H]2O)CC(O)C(C(=O)O)C(O)CC(=O)CC(O)CC(O)CC(O)CC(=O)CCCC(=O)CC(=O)OC1C(C)CC(C)C(O)CC(=O)c1ccc(N)cc1 (stereo not given in full) [candicidin] | -0.52 | 4.78 | 3.57 | 4.79% | -2.56%
6 | Nc1ccncc1 [dalfampridine] | 0.53 | 0.41 | 1.64 | 2.49% | 1.18%
7 | COc1ccc(NC(=O)c2ccc(C(=N)N(C)C)cc2)c(C(=O)Nc2ccc(Cl)cn2)c1 [betrixaban] | -1.01 | 0.96 | -0.6 | 1.17% | -3.48%
8 | CC(C)(Oc1ccc(C(=O)c2ccc(Cl)cc2)cc1)C(=O)O [fenofibric-acid] | 0.66 | -0.84 | 0.44 | 1.29% | -0.37%
9 | O=C(O)c1cc(-c2ccccc2)nc2ccccc12 [cinchophen] | -0.85 | -0.04 | -2.56 | 0.2% | 2.97%
10 | Cn1cc(C(=O)OCC2CCN(CCNS(C)(=O)=O)CC2)c2ccccc21 | -2.5 | 4.63 | 5.3 | 6.93% | -0.18%
11 | O=c1cc(-c2ccccc2)oc2cc(O)c(O)c(O)c12 [baicalein] | 1.61 | 3.69 | -0.24 | -2.55% | -5.11%
12 | N=c1ccn2c(n1)O[C@H]1[C@H](O)[C@@H](CO)O[C@H]12 [Cyclocytidine HCl] | 1.24 | 1 | 0 | -0.83% | -4.27%
13 | C[C@]12CC[C@H](O)CC1=CC[C@@H]1[C@@H]2CC[C@]2(C)C(c3cccnc3)=CC[C@@H]12 [Abiraterone (CB-7598)] | 2.77 | 5.09 | 3.28 | 2.56% | 1.88%
14 | Cn1cc(-c2ccc3c(c2)CCN3C(=O)Cc2cccc(C(F)(F)F)c2)c2c(N)ncnc21 | 0.06 | 0.68 | 1.48 | 32.5% (active) | 27.7% (active)
15 | CC(C)NC(=O)COc1cccc(-c2nc(Nc3ccc4[nH]ncc4c3)c3ccccc3n2)c1 | -1.49 | -1.42 | 0.74 | 1.37% | 1.49%
16 | Cc1cc(-c2ccc(CC(=O)Nc3ccc(-c4cccnc4)cc3)cc2)ccn1 | -2.73 | -2.58 | -2.93 | 4.57% | 7.2%
17 | c1ccc(C2CC2)c(OCC2=NCCN2)c1 [cirazoline] | -0.75 | 0.31 | -8.08 | 0.87% | -3.99%
18 | Cc1ccc2c(c1)[C@H]1CN(C)CC[C@H]1N2 [stobadine] | 1.95 | 2.65 | 1.27 | 1.23% | -0.96%
